NadD inh = inhibitors of S. aureus NadD, primary screen, biochemical, colorimetric, uHTS; purified NadD enzyme, colorimetric absorbance read-out; inhibition, % at 20 µM; 360,000 compounds, 0.78% hits; AID 602399, 2012; in the data active = inhibition above about 26%
PfGluPho inh = PfG6PD enzyme inhibitors, primary screen, biochemical, fluorescence intensity, uHTS; PfGluPho enzyme, NADPH resazurin-diaphorase fluorescence; inhibition, % at 20 µM; glucose-6-phosphate dehydrogenase-6-phosphogluconolactonase (Plasmodium falciparum 3D7); 350,000 compounds, 0.78% hits;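 active = inhibition reaching at least a set limit at 20 µM in the primary screen, cut at about 59% in these data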;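 note: 0% = DMSO wells with substrate and 100% = DMSO wells lacking glucose-6-phosphate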
APOBEC3G inh = APOBEC3G DNA deaminase inhibitors, primary screen, biochemical, fluorescence, single-stranded DNA substrate, uHTS. DNA dC->dU-editing enzyme APOBEC-3G (Homo sapiens), Q9HC16. recombinant A3G, ssDNA deamination FAM/TAMRA fluorescence. inhibition, % at 20 µM. 330,000 compounds, 0.28% hits. AID 493012, 2011;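 active = inhibition of at least 40% at 20 µM, with no more than 30% in the related APOBEC3A deaminase screen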;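 note: plate controls were DMSO wells with A3G for no effect and wells lacking A3G enzyme for full effect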
Target sequence (Q9HC16 whole entry, looked up): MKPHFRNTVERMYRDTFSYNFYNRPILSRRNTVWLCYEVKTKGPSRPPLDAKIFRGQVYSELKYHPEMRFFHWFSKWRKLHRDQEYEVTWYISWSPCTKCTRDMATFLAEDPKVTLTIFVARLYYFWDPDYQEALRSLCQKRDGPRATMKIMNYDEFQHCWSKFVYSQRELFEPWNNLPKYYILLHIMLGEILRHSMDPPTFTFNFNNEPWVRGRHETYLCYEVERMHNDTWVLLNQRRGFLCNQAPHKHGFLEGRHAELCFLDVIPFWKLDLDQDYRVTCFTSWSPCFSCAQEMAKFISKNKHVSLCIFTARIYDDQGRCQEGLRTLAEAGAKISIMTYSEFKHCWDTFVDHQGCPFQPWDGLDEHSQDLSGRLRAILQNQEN
H9c2 TAG inh = inhibitors of triacylglycerol accumulation, primary screen, cell-based, uHTS, fluorescence, H9c2. H9c2 cells, Nile Red lipid (TAG) fluorescence; cells loaded with 200 µM oleic acid. inhibition, % at 12.5 µM. 230,000 compounds, 0.66% hits;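 active = pattern-corrected inhibition of lipid staining of at least 50% with the nuclear-stain viability signal not falling by more than 50%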;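 note: 0% = DMSO wells and 100% = triacsin C control wells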
H9c2 protect = cardioprotection against H2O2-induced cell death, primary screen, uHTS, H9c2 cells, ATPLite luminescence. H9c2 cardiomyocytes, H2O2 injury protection, 2 h. protection from H2O2 cell death, % at 20 µM. 360,000 compounds, 0.63% hits;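 active = compounds giving at least 50% protection of heart cells from peroxide-induced death in the single-dose screen, raw or plate-pattern-corrected value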;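 note: 0% = DMSO wells with peroxide and 100% = DMSO wells without peroxide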
A3A deaminase = APOBEC3A ssDNA deaminase inhibitors, primary screen, selectivity assay for APOBEC3G inhibitor project, biochemical, FAM/TAMRA oligo cleavage fluorescence | recombinant A3A, FAM/TAMRA ssDNA deamination fluorescence | inhibition, % at 20 µM | 330,000 compounds, 0.41% hits | AID 493011, 2011;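 active = at least 40% inhibition at 20 µM here, with at most 30% in a related deaminase screen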;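 note: plate controls were A3A with DMSO for no effect and wells lacking A3A enzyme for full effect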
Target sequence (P31941 whole entry, looked up): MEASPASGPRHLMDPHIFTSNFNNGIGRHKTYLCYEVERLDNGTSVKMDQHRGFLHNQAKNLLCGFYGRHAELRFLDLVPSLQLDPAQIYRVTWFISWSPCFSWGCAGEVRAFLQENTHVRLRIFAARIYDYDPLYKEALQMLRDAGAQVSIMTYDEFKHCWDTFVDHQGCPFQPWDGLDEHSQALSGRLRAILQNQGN
Active calls of the source: *; / = not tested or not shown; ! = not active in a repeat. Only some compounds are listed: those with a hit (about 2.9% of all), similar ones and a draw of the others.

SMILES	NadD inh	PfGluPho inh	APOBEC3G inh	H9c2 TAG inh	H9c2 protect	A3A deaminase
CCN(C[C@H]1N[C@@](Cc2ccccc2)(C(=O)OC)[C@H]2C(=O)N(C)C(=O)[C@@H]12)C(=O)Nc1ccc(C(F)(F)F)cc1	7.1	9.8	-9.4	19.7	9.2	-6.6
COC12NC(=O)N(C)C1(OC)C(=O)N(C)C(=O)N2C (stereo not drawn)	-1.1	-7.5	-4.5	/	3.2	-3.6
COc1cc(/C=N/n2nnnc2Nc2ccccc2)cc(OC)c1OC	-5.9	7.4	-8.5	/	85.0*	-5.3
Cc1ccc2c(c1)c1c(n2CC(O)CNC2CCCC2)CCCC1 (stereo not drawn)	-10.4	-3.3	2.7	99.2*	-1.1	1.5
O=C(O)CCN1C(=O)/C(=C\c2ccc(OCc3ccccc3)c(OCc3ccccc3)c2)SC1=S	31.1*	-47.5	-7.8	-0.3	-6.8	1.3
Cc1nn(-c2cccc(Cl)c2)nc1C(=O)Nc1cccc(C(=O)NC2CC2)c1	-1.2	-1.1	-8.0	-4.6	31.8	-3.4
COc1cc(/C=C2/CCC/C(=C\c3cc(O)c(OC)c(Cl)c3)C2=O)cc(Cl)c1O	49.9*	13.3	2.9	-2.7	6.5	6.4
COC(=O)c1ccc(CSc2nc3scc(-c4cccs4)c3c(=O)[nH]2)o1	34.1*	7.5	-6.6	/	-12.2	1.2
O=[N+]([O-])c1ccc(N=Nc2ccc(O)c3ccccc23)cc1	19.1	44.7	/	55.9*	-26.2	/
OCCNCc1cccc(-c2ccccc2)c1O	1.6	14.6	/	2.6	3.7	/
CCOc1cc(C2Nc3cccc4cccc(c34)N2)ccc1O	29.5*	7.8	0.2	15.5	4.6	1.4
O=C(Nc1cccc(S(=O)(=O)N2CCCCC2)c1)c1ccc([N+](=O)[O-])o1	-7.4	36.7	-4.0	73.7*	-22.8	1.9
O=[N+]([O-])c1ccc(Nc2ccccc2)c2nonc12	-3.2	-12.7	-1.1	/	-16.6	4.8
CC(C)(C)NC(=O)c1cc(NC(=O)c2cccs2)cc(NC(=O)c2cccs2)c1	10.5	-16.3	-10.3	/	62.9*	-3.8
O=C(CSc1nc2ccccc2c(=O)n1-c1ccccc1)N/N=C/C=C/c1ccccc1[N+](=O)[O-]	23.9	-3.0	-6.2	8.9	-1.0	1.1
Cn1c(C(=O)NCc2ccc3c(c2)OCO3)cc2sccc21	-6.8	20.0	-3.9	/	3.9	6.3
CCN1CCC(O)(/C=C/c2ccc(C(C)C)cc2)C(C(=O)/C=C/c2ccc(C(C)C)cc2)C1 (stereo not drawn)	9.7	39.4	/	66.2*	-19.3	/
Oc1c(Cl)cc(Cl)cc1/C=N/c1nccs1	6.1	-15.4	-0.9	/	61.2*	-3.5
O=C(Nc1ccc(NC(=O)C2CC2)cn1)c1ccccc1	-2.0	-8.1	-5.0	/	-14.2	2.3
CCN(CC(=O)Nc1ccc(OC)cc1)C(=O)c1cc([N+](=O)[O-])ccc1N1CCOCC1	-0.5	18.0	-6.8	-7.9	6.0	0.3
Cc1cc(C)cc(N(CCC#N)C(=O)COC(=O)Cn2[nH]c(=O)c3ccccc3c2=O)c1	1.5	17.8	-6.3	-1.6	77.0*	-3.4
Cc1cc(C)c(S(=O)(=O)/N=C2\C=C(NS(=O)(=O)c3ccccc3)C(=O)c3ccccc32)c(C)c1	29.8*	1.4	3.3	/	-16.1	5.5
O=C(Cc1ccccc1)NNc1c2ccccc2nc2ccccc12	-12.4	-0.3	-6.6	-15.3	10.4	-2.3
COc1cc2c(cc1OC)C(c1ccc3c(c1)OCO3)C1=C(CC(C)(C)CC1=O)N2 (stereo not drawn)	-2.7	3.1	1.6	5.5	72.3*	-4.2
O=C(CN1C(=O)NC2(CCCC2)C1=O)N1CCN(Cc2ccccc2)CC1	-0.2	3.2	-8.4	-12.1	-1.1	-3.0
SMILES	NadD inh	PfGluPho inh	APOBEC3G inh	H9c2 TAG inh	H9c2 protect	A3A deaminase
Oc1c(Cl)cc(Cl)cc1/C=N/c1nc(-c2ccc(Cl)cc2)cs1	25.0*	-1.3	-3.4	/	12.2	-3.2
O=Cc1ccc(OCc2cccc(C(F)(F)F)c2)cc1O	-0.2	-2.0	-4.3	-3.0	67.9*	2.4
Cc1ccccc1C(C(=O)NCc1ccccc1)N(Cc1ccco1)C(=O)c1ccccn1 (stereo not drawn)	-6.0	-2.2	-0.8	14.2	50.6*	-0.6
O=C(Cc1c(F)cccc1Cl)Nc1cc(S(=O)(=O)N2CCCCC2)ccc1N1CCOCC1	-10.3	-4.8	3.3	-12.2	5.9	2.6
CCC(=O)NC(Cc1ccccc1)c1nc2ccccc2[nH]1 (stereo not drawn)	6.4	8.8	-5.5	/	0.4	-4.5
COc1ccccc1N(CC(=O)Nc1ccccc1C(F)(F)F)S(=O)(=O)c1cccs1	-8.9	-6.0	-9.4	23.9	-4.9	-4.0
COC1=C(C)C(=O)C2=C(C1=O)C1C3CC4=C(C(=O)C(OC)=C(C)C4=O)C(CNC(=O)C(C)=O)N3C(C#N)C(C2)N1C (stereo not drawn)	2.8	119.8*	/	109.4	-13.0	/
Clc1cccc(Cc2c(-c3ccco3)nc3ccc(Cl)cn23)c1	27.8	/	/	/	-4.3	/
COc1cc(/C=N/NC(=O)c2cnn3c(C)cc(-c4ccccc4)nc23)ccc1O	-3.2	10.8	-3.4	-3.4	75.5*	-1.3
c1csc(C2Nc3cccc4cccc(c34)N2)c1	30.5*	47.8	23.7	0.1	-9.5	4.7
CCOc1ccc(S(=O)(=O)N2CCCC(C(=O)Nc3cccc(C)c3)C2)cc1 (stereo not drawn)	-6.6	-2.0	-0.9	/	-8.1	1.0
CC(C)C(=O)N(c1cc2sc(=O)oc2c2ccccc12)S(=O)(=O)c1cccs1	-1.0	74.5*	14.2	/	-4.1	-4.3
COc1cccc(-c2sc3cc(OC)c(OC)cc3c2-c2ccc(OCCN3CCCCC3)cc2)c1	10.4	29.2	0.0	91.9*	-27.3	1.7
CC1=C(C(=O)N2CCCCCC2)CC(CC(=O)NCCCCc2ccccc2)C(=O)N1CCC1=CCCCC1 (stereo not drawn)	6.2	/	/	/	/	/
Oc1ccc(Cl)cc1C=Nc1ccccc1Br	1.0	-6.7	2.0	/	48.2	1.5
CCn1c(C)[n+](CC)c2ccc(S(=O)(=O)N(C)C)cc21	16.7	5.9	35.8	-14.3	6.9	84.9

Screening data from PubChem.
